ChEMBL document CHEMBL4513141, “CO-ADD screening of NIH (USA) - Clinical Collection” (2021)
Results with a measured potency or affinity are listed apart.

Test system: Klebsiella pneumoniae
Conditions: Concentration 20 uM; ASSAY_TEST Inhibition of Bacterial Growth; detection method Absorption (OD600); MEDIA CAMHB; plate type 384well; NBS; CORNING #3640; time 18 hr

Row | SMILES | Inhibition [%]
1 | CC(COc1ccccc1)N(CCCl)Cc1ccccc1.Cl (stereo not given) [PHENOXYBENZAMINE HYDROCHLORIDE] | 17.18
2 | NS(=O)(=O)c1cc(C2(O)NC(=O)c3ccccc32)ccc1Cl (stereo not given) [CHLORTHALIDONE] | 4.57
3 | CC(C)(C)NCC(O)c1cc(O)cc(O)c1.O=S(=O)(O)O (stereo not given) | 12.1
4 | Br.Br.CN1CC[C@]2(c3cccc(O)c3)Cc3nc4ccccc4cc3C[C@H]2C1.O | 12.17
5 | CC(C)CC(N(C)C)C1(c2ccc(Cl)cc2)CCC1 (stereo not given) [SIBUTRAMINE] | 10.19
6 | CNC(=O)Oc1ccc2c(c1)[C@]1(C)CCN(C)C1N2C.CNC(=O)Oc1ccc2c(c1)[C@]1(C)CCN(C)C1N2C.O=S(=O)(O)O (stereo not given in full) | 13.28
7 | C[C@H](CCC(=O)O)[C@H]1CC[C@H]2[C@@H]3C(=O)C[C@@H]4CC(=O)CC[C@]4(C)[C@H]3CC(=O)[C@]12C [DEHYDROCHOLIC ACID] | 5.88
8 | CN(C)CCC=C1c2ccccc2CCc2ccccc21.Cl [AMITRIPTYLINE HYDROCHLORIDE] | 11.13
9 | Cc1nnc2n1-c1ccc(Cl)cc1C(c1ccccc1)=NC2 [ALPRAZOLAM] | 8.67
10 | CCC(COC(=O)c1cc(OC)c(OC)c(OC)c1)(c1ccccc1)N(C)C.O=C(O)/C=C\C(=O)O (stereo not given) | 22.71
11 | C[N+]1(CCC(C(N)=O)(c2ccccc2)c2ccccc2)CCCCC1.[Br-] [FENPIVERINIUM BROMIDE] | -3.21
12 | CCOC(=O)C1(c2ccccc2)CCN(CCC(C#N)(c2ccccc2)c2ccccc2)CC1.Cl [DIPHENOXYLATE HYDROCHLORIDE] | 2.24
13 | C[C@]12Cc3c[nH]nc3C[C@@H]1CC[C@@H]1[C@@H]2CC[C@@]2(C)[C@H]1CC[C@]2(C)O [STANOZOLOL] | 7.49
14 | Cc1cc(NS(=O)(=O)c2ccc(N)cc2)no1 [SULFAMETHOXAZOLE] | 4.09
15 | Cl.O=C1c2cccc3c2[C@H](CCC3)CN1[C@@H]1CN2CCC1CC2 [PALONOSETRON HYDROCHLORIDE] | 8.73
16 | Br.COc1ccc2c3c1O[C@H]1C[C@@H](O)C=C[C@@]31CCN(C)C2 [GALANTAMINE HYDROBROMIDE] | 16.19
17 | Br.COc1ccc2c(c1)[C@]13CCCC[C@@H]1[C@H](C2)N(C)CC3.O [DEXTROMETHORPHAN HYDROBROMIDE] | 8.1
18 | Cl.Oc1ccc2c3c1OC1C(O)CC[C@@]4(O)[C@@H](C2)N(CC2CCC2)CC[C@]314 (stereo not given in full) | 8.11
19 | CC(=O)OCC[N+](C)(C)C.[Cl-] [ACETYLCHOLINE CHLORIDE] | 16.59
20 | C[C@]12CC(C=O)=C(O)C[C@@H]1CC[C@@H]1[C@@H]2CC[C@@]2(C)[C@H]1CC[C@]2(C)O | 6.07
21 | Cl.N=C(N)NC(=O)c1nc(Cl)c(N)nc1N.O.O [AMILORIDE HYDROCHLORIDE] | 12.19
22 | Cc1c(O)c(=O)ccn1C [DEFERIPRONE] | 3.55
23 | CCOC(=O)C1=C(COCCN)NC(C)=C(C(=O)OC)C1c1ccccc1Cl (stereo not given) [AMLODIPINE] | 0.34
24 | NCCc1ccccn1 | 3.21
25 | C[C@H](CCC(=O)O)[C@H]1CC[C@H]2[C@@H]3[C@@H](O)C[C@@H]4C[C@H](O)CC[C@]4(C)[C@H]3CC[C@]12C [URSODIOL] | 5.07
26 | CC(C)c1cccc(C(C)C)c1O [PROPOFOL] | 12.14
27 | Fc1ccc([C@@H]2CCNC[C@H]2COc2ccc3c(c2)OCO3)cc1.O=C(O)/C=C\C(=O)O | 6.3
28 | CC(C(=O)O)c1ccc(-c2ccccc2)c(F)c1 (stereo not given) [FLURBIPROFEN] | 4.59
29 | CC(=O)OC1C([N+]2(C)CCCCC2)C[C@H]2C3CC[C@H]4C[C@H](OC(C)=O)C([N+]5(C)CCCCC5)CC4(C)[C@H]3CCC12C.[Br-].[Br-] (stereo not given in full) | 10.46
30 | CC[C@@H]1/C=C/C=C/C[C@H](C)[C@@H](O)[C@](C)(O)C(=O)[C@H](C)[C@@H](O)[C@H](C)C(=O)[C@H](C)[C@@H](O)[C@H](C)/C=C/C(=O)O[C@H]2[C@@H](C)[C@@H](CC1)O[C@@]1(CC[C@@H](C)[C@@H](C[C@H](C)O)O1)[C@@H]2C | 17.55
